# Screens: PubChem, The Scripps Research Institute Molecular Screening Center
# A selection: hits, their analogues and other compounds. The true share with any hit is near 1.3%.
# ZTA DNA inh = blocks Epstein-Barr virus ZTA, an EBNA-1 counter-screen; inhibition, % at 11 µM; hit rate 0.15% among 320,000; ZTA-DNA binding, fluorescence polarization; in the data active = inhibition above about 33%
# PREPL inh = human PREPL enzyme inhibition; recombinant PREPL, fluorescence polarization activity-based probe; inhibition, % at 5.96 µM; Q4J6C6; hit rate 0.68% among 320,000;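 note: 0% = enzyme with DMSO and 100% = wells lacking enzyme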
# Target sequence (Q4J6C6 whole entry, looked up): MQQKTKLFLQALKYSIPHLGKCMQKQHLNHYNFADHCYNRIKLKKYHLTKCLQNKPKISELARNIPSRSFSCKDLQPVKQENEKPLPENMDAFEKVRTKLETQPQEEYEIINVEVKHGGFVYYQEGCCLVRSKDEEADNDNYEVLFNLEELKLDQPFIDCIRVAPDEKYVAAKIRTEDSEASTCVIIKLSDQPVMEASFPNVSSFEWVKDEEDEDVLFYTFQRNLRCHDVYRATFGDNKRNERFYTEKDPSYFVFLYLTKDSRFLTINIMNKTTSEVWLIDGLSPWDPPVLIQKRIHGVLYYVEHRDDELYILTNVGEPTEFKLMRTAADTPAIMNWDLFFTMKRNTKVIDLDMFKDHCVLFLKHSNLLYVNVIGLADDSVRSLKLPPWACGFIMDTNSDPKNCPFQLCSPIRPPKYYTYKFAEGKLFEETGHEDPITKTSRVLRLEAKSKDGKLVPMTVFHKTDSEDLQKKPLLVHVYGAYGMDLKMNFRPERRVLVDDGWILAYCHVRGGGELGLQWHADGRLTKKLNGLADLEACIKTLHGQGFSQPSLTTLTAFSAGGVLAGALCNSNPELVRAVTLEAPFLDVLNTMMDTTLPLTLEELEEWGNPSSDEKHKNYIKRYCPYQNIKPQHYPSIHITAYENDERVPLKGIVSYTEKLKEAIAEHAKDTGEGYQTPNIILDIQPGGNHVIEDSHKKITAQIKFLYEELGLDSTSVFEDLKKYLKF
# LYPLA2 inh = LYPLA2 (human) inhibition in PME1 counter-screen | O95372 | recombinant LYPLA2, FP-Rh probe fluorescence polarization | inhibition, % at 5.9 µM | hit rate 0.38% among 320,000 | AID 2177;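 active = inhibition above the screen-wide mean plus 3 SD, limit set per campaign, cut at about 26% in these data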;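 note: 0% = LYPLA2 with DMSO and 100% = wells lacking LYPLA2 enzyme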
# LYPLA1 inh = LYPLA1 (human) inhibition in PME1 counter-screen. O75608. recombinant LYPLA1, FP-Rh probe fluorescence polarization. inhibition, % at 5.9 µM. hit rate 0.16% among 320,000. AID 2174;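 active = inhibition above the mean of all tested compounds plus 3 SD, set per campaign, cut at about 14% in these data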;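 note: inhibitors block serine hydrolase probe labeling of LYPLA1 so polarization falls; 0% = enzyme with DMSO and 100% = wells lacking LYPLA1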
# EBNA-1 inh = blocks EBNA-1 binding to DNA. EBNA-1 DNA binding, fluorescence polarization. inhibition, % at 14.8 µM. hit rate 0.34% among 300,000. AID 1950; in the data active = inhibition above about 28%
# LYPLA1 confirm = LYPLA1 (human) inhibition, confirmation counter-screen; shares compounds with LYPLA1 inh; recombinant LYPLA1, FP-Rh probe fluorescence polarization; inhibition, % at 5.9 µM; hit rate 69% among 480; AID 2233;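 active = mean inhibition across replicates above the hit cutoff set in the primary screen, cut at about 15% in these data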;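 note: loss of FP-Rh probe labeling of LYPLA1 seen as lower polarization; 0% = LYPLA1 with DMSO and 100% = wells lacking LYPLA1 enzyme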
# LYPLA2 conf = counter-screen for PME1 inhibitors: confirmation of human LYPLA2 inhibitors | inhibition, % at 5.9 µM | hit rate 72% among 1,100 | recombinant LYPLA2, FP-Rh probe fluorescence polarization | shares compounds with LYPLA2 inh;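 active = mean inhibition across replicates above the hit cutoff set in the primary screen, cut at about 26% in these data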;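 note: blocked labeling of the enzyme by serine hydrolase FP-Rh probe lowers polarization; 0% = enzyme with DMSO and 100% = wells lacking LYPLA2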
# LYPLA2 ABPP = LYPLA2 (human) inhibition, late stage results; hit rate 30% among 150; shares compounds with LYPLA2 inh; inhibition, % at 20 µM; rhLYPLA2 in mouse brain proteome, gel ABPP FP-Rh;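 active = inhibition of LYPLA2 enzyme probe labeling above about 50%, limit read from the data; inactive = inhibition below that limit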;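 note: loss of FP-Rh probe labeling of the LYPLA2 gel band measured as band density; 0% = DMSO only control band and 100% = blank gel background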
# Zta DNA confirm = confirmation of Epstein-Barr virus ZTA DNA binding inhibitors; shares compounds with ZTA DNA inh; Zta-ZRE DNA binding, fluorescence polarization; inhibition, % at 11.1 µM; hit rate 30% among 320;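 active = mean inhibition across triplicate runs above the hit threshold derived for the original primary screen, cut at about 33% in these data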;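 note: 0% = Zta with DMSO and 100% = wells lacking Zta protein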
# EBNA1 counter = counter-screen for ZTA inhibitors: EBNA-1 DNA binding inhibition. fluorescence polarization. shares compounds with ZTA DNA inh. inhibition, % at 14.8 µM. AID 2362. 320 tested, under 10 active; call rule not given here
# PREPL confirm = human PREPL inhibition, confirmation; shares compounds with PREPL inh; recombinant PREPL, fluorescence polarization activity probe; inhibition, % at 5.96 µM; hit rate 67% among 2,000;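 note: 0% = protein with DMSO and 100% = wells lacking protein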
# The depositor's hits bear a star; · = no result shown; + = active, no number. Cut-off read from the data, not from the text of the source, unless noted: active = inhibition above about 43%; inactive = the rest.
SMILES,ZTA DNA inh,PREPL inh,LYPLA2 inh,LYPLA1 inh,EBNA-1 inh,LYPLA1 confirm,LYPLA2 conf,PREPL confirm,others
Cc1cc(C)c[n+](C(C)C(=O)c2ccc(Cl)cc2)c1 (stereo not drawn),-10,-13,5,-1,-9,·,·,·,
Cc1noc(C)c1NC(=O)N(C)C[C@@H]1Oc2ccc(NC(=O)CCC(F)(F)F)cc2CC(=O)N([C@@H](C)CO)C[C@@H]1C,·,3,·,·,·,·,·,·,
CCOC(=O)C1=C(C)N(C)C(=O)NC1c1cccc2ccccc12 (stereo not drawn),-11,-20,-1,4,-6,·,·,·,
Cc1ccc(CN2CCN(/N=C/C=C/c3ccccc3[N+](=O)[O-])CC2)cc1,4,26,71*,33*,-1,53*,77*,·,
Cn1c(=O)c(NCCO)c2c3c(cccc31)C(=O)c1ccccc1-2,9,90*,112*,97*,-8,93*,99*,103*,
COc1ccc(CN2CCN(C(=O)Cn3nc(C(=O)O)c4ccccc4c3=O)CC2)cc1F,-7,-16,57*,17*,7,15*,63*,·,LYPLA2 ABPP=47
CC[N+](CC)(CCCCS(=O)(=O)[O-])CCNP1(=O)C=C(c2ccccc2)OC(c2ccccc2)=C1,-17,15,9,4,-14,·,·,·,
COc1ccc(N2CCN(C(=O)c3cn(C)c(=O)c4c3c3ccccc3n4C)CC2)cc1,5,41,9,-2,5,·,·,·,
CC(=O)N1CCC2(CC1)C/C(=N\NC(=S)Nc1ccc(C)cc1)c1cc(O)ccc1O2,-8,23,50*,22*,-10,31*,54*,·,
COC(=O)C1=C(C)N(C)C(=O)NC1c1c(O)ccc2ccccc12 (stereo not drawn),14,-2,1,1,8,·,·,·,
O=C(NCc1cccc(Cl)c1)N1CCN(S(=O)(=O)c2ccccc2F)CC1,13,-6,-1,-1,7,·,·,·,
N#C/C(=C\N1CCN(Cc2ccc3c(c2)OCO3)CC1)c1nc2ccccc2s1,11,18,50*,11,8,·,53*,·,LYPLA2 ABPP=40
O=C1c2ccccc2-c2onc3ccc(NCc4ccco4)c1c23,83*,82*,118*,98*,18,100*,121*,106*,Zta DNA confirm=46*;EBNA1 counter=15
O=C(COC(=O)Cc1n[nH]c(=O)c2ccccc12)Nc1cccc(C(F)(F)F)c1,0,-12,-3,-3,-2,·,·,·,
CCOC(=O)C1CCCN(C(=O)C2c3ccccc3Oc3ccccc32)C1 (stereo not drawn),2,65*,59*,56*,-10,5,3,-2,
Cc1nc2ccc(Br)cn2c1C(=O)N/N=C\c1ccccc1Cl,-2,-18,7,2,3,·,·,·,
OC(COc1ccc(Cl)cc1)CN1CCN(c2cccc(Cl)c2)CC1 (stereo not drawn),13,21,59*,20*,-1,27*,62*,·,
O=C1c2ccccc2-c2onc3c(N4CCN(CCO)CC4)cc(N4CCN(C(=O)c5ccco5)CC4)c1c23,28,45*,20,17*,9,9,·,56*,
Nc1cc(C(=O)O)c(N)c2c1C(=O)c1ccccc1C2=O,+,84*,53*,36*,146*,31*,45*,72*,
O=[N+]([O-])c1cc(S(=O)(=O)NCCN2CCOCC2)ccc1Cl,-20,-2,3,0,-10,·,·,·,
CN(C)c1ccc(-c2noc(C3CCN(S(=O)(=O)c4cccc(Cl)c4)CC3)n2)cc1,15,-1,4,1,4,·,·,·,
CN(C)C(=O)N1CCC(C(=O)N2CCCC(C(=O)c3ccc(C(C)(C)C)cc3)C2)CC1 (stereo not drawn),-4,10,34*,4,0,·,34*,·,
CC(=O)c1ccc(N2CCN(C(=O)CCS(=O)(=O)c3ccc(C)cc3)CC2)cc1,-16,6,17,5,-7,·,·,·,
O=C(NCc1ccco1)c1ccc(Br)c(S(=O)(=O)N2CCCCC2)c1,-11,-6,-5,-4,4,·,·,·,
CN(C)c1ccc(S(=O)(=O)NCC(=O)N2CCN(c3ccccc3)CC2)cc1[N+](=O)[O-],-15,4,28*,18*,-4,24*,26*,·,
SMILES,ZTA DNA inh,PREPL inh,LYPLA2 inh,LYPLA1 inh,EBNA-1 inh,LYPLA1 confirm,LYPLA2 conf,PREPL confirm,others
CC(C)N=c1cc2n(-c3ccc(Cl)cc3)c3ccccc3nc-2cc1Nc1ccc(Cl)cc1,-22,45*,43*,31*,3,15*,7,48*,
O=C(NCCC1=CCCCC1)C1CCN(S(=O)(=O)c2ccccc2)CC1,-5,0,28*,0,-1,·,0,·,
CCCC(=Nc1ccc(N)cc1)C1=C(O)C(C(=O)OC)C(C)(C)CC1=O (stereo not drawn),-9,31,28*,15*,-13,2,5,·,
Cc1noc(C)c1COc1ccc(C(=O)N2CCN(c3ccccc3F)CC2)cc1,17,-4,18,0,0,·,·,·,
C=C(C)CSc1cc(C)nc2c(-c3ccccc3)c(C)nn12,-9,14,-3,-2,-6,·,·,·,
COc1cc(/C=N\NC(=O)c2ccc(Cn3cc(Br)c([N+](=O)[O-])n3)o2)cc(OC)c1O,1,51*,-2,16*,-5,10,·,41,
Cc1cc(C)n(-c2ccc(C(=O)OCC(=O)N3CCN(c4ccccc4)CC3)cc2)n1,·,28,·,·,·,·,·,·,
COc1ccccc1-n1cc(C(=O)NCC(=O)N2CCN(Cc3ccccc3)CC2)c2ccccc2c1=O,9,-5,84*,16*,-4,22*,81*,·,
Cc1nc(C(=O)NC2CCOCC2)sc1C1(C)CC(c2ccccc2)=NO1 (stereo not drawn),-1,-2,8,3,-1,·,·,·,
Cn1c(=O)c(NCCc2ccccc2)c2c3c(cccc31)C(=O)c1ccccc1-2,12,163*,174*,148*,5,130*,170*,166*,
COc1cccc(-c2ccc3ncnc(NCc4cccs4)c3c2)c1,-18,14,-20,-14,·,·,·,·,
CCNc1c2c3c(cccc3n(C)c1=O)C(=O)c1ccccc1-2,7,69*,51*,57*,6,50*,64*,54*,
Nc1ccc2c(c1)C(=O)C(=O)c1ccccc1-2,58*,61*,95*,87*,-8,81*,92*,53*,Zta DNA confirm=65*;EBNA1 counter=-11
O=C(O)c1ccc(N2CCN(Cc3ccc4c(c3)OCO4)CC2)c([N+](=O)[O-])c1,-15,2,-6,-2,-2,·,·,·,
